This is an account of results in PubChem BioAssay.

A short description of test [1]: StAR promoter reporter inhibitors, counter-screen for LRH-1 inverse agonist project, cell-based, luminescence, high throughput (AID 651611; in the data active = inhibition above about 28%). Particulars: StAR promoter luciferase reporter counterscreen, at 3.6 µM, stronger effect = higher value.
Test [2] deals with Nuclear receptor subfamily 5 group A member 2 (Homo sapiens) (UniProt O00482). As to the kind of experiment: NR5A2 activity suppression in reporter cells – cell-based, luminescence, confirmation (AID 651613; in the data active = inhibition above about 42%;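 note: HEK293T cells co-transfected with LRH-1 and StAR promoter luciferase reporter; 0% = vehicle wells and 100% = parental cells lacking receptor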). The settings on record: cell-based LRH-1 luciferase reporter, inverse agonism; at 3.6 µM; stronger effect = higher value.
Chain of Nuclear receptor subfamily 5 group A member 2 (Homo sapiens) (O00482 whole entry, looked up): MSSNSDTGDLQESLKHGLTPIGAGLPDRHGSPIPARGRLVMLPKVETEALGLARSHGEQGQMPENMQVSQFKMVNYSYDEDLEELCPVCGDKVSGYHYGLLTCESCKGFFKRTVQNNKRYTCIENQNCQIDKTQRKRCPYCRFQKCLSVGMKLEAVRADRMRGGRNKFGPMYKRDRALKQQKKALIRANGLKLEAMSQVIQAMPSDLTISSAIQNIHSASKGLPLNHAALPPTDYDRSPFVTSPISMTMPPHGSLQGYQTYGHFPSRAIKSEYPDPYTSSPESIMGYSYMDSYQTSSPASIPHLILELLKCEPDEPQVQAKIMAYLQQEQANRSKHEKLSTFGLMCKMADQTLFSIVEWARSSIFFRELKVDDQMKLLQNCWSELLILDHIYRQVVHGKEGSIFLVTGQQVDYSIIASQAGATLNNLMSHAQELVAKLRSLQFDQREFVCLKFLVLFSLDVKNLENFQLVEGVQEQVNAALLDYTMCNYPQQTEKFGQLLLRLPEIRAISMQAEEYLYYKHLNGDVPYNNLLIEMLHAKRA
Test [3] has as its target Steroidogenic factor 1 (Homo sapiens) (UniProt Q13285). The test is described as follows: inverse agonism at SF1 nuclear receptor – cell-based, luminescence, high throughput, counter-screen for LRH-1 inverse agonist project (AID 651614; in the data active = inhibition above about 44%;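 note: cells cotransfected with StAR promoter reporter and SF1 expression vector; 0% = vehicle on cells with receptor and 100% = vehicle on cells lacking receptor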). Particulars: cell-based SF1 luciferase reporter, at 3.6 µM, stronger effect = higher value.
Test [4] can be described thus: compounds suppressing VP16-driven luciferase signal – cell-based, luminescence, high throughput, counter-screen for LRH-1 inverse agonist project (AID 651615). The settings on record: Gal4-VP16 luciferase reporter cells, at 3.6 µM, stronger effect = higher value.
For test [5], the target named is Photoreceptor-specific nuclear receptor (Homo sapiens) (UniProt Q9Y5X4). As to the kind of experiment: retest of NR2E3-NCOR disrupting agonists – cell-based, luminescence, CHO-S two-hybrid, confirmation (AID 624378;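 active = average inhibition above a cutoff equal to the mean inhibition of all tested compounds plus one SD, cut at about 70% in these data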;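 note: 0% = DMSO in NR2E3 cells and 100% = DMSO in cells lacking NR2E3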). Particulars: CHO-S mammalian two-hybrid NR2E3-NCOR, luciferase luminescence; at 3.98 µM; stronger effect = higher value.
Chain of Photoreceptor-specific nuclear receptor (Homo sapiens) (Q9Y5X4 whole entry, looked up): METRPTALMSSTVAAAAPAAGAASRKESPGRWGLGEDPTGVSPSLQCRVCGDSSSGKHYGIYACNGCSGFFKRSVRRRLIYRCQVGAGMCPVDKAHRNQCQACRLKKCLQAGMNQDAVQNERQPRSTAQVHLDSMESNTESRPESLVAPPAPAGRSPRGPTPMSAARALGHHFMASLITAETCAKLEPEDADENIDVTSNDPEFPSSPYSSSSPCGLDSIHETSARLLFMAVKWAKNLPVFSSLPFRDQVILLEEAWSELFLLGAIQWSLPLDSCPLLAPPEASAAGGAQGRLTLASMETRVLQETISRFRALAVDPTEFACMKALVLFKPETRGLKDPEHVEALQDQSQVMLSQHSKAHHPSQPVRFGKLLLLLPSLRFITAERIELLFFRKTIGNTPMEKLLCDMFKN
A short description of test [6]: nonselective effects on VP16 transactivation – cell-based, luminescence, CHO-S, high throughput, counter-screen for NR2E3 agonist project, confirmation (AID 624379;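 active = mean inhibition above a cutoff equal to the average over all tested compounds plus one standard deviation, cut at about 70% in these data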;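 note: 0% = DMSO with VP16-transfected cells and 100% = DMSO with cells lacking VP16; higher means less reporter light so more repression of VP16 activity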). Particulars: CHO-S GAL4-VP16 luciferase reporter, at 3.98 µM, stronger effect = higher value.
Test [7] in a line: VP16-driven transactivation reporter suppression – cell-based, luminescence, HEK293, counter-screen for COUP-TFII antagonist project (AID 687007; in the data active = inhibition above about 13%). The settings on record: HEK293 Gal4-VP16 luciferase reporter, at 8.5 µM, stronger effect = higher value.
The target in test [8] is COUP transcription factor 2 (Homo sapiens) (UniProt P24468). The test is described as follows: retest of COUP-TFII reporter suppressors – cell-based, luciferase reporter, HEK293, triplicate, confirmation (AID 687008;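 active = mean inhibition over three repeats above a set limit taken from the earlier primary screen, cut at about 38% in these data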;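 note: 100% = cells given the luciferase reporter alone without the COUP-TF2 vector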). Particulars: HEK293 NGFI-A luciferase reporter, luminescence; at 8.5 µM; stronger effect = higher value.
Chain of COUP transcription factor 2 (Homo sapiens) (P24468 whole entry, looked up): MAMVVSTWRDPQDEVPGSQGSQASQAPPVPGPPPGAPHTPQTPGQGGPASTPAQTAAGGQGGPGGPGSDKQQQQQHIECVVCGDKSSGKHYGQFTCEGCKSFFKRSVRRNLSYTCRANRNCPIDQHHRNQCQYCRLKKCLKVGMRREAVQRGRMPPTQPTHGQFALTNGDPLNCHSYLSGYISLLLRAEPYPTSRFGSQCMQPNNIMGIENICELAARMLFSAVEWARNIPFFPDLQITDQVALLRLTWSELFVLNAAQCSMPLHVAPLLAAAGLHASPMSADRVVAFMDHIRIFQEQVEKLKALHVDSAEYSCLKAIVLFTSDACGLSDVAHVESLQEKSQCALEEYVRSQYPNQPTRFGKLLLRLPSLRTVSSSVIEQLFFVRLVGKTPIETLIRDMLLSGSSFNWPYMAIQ

Unmarked numbers belong to inactive results. Some of the results follow. The source made the active and inactive calls. Cut-off read from the data, not from the text of the source, unless noted: active = inhibition above about 33%; inactive = the rest.

Chain of Steroidogenic factor 1 (Homo sapiens) (Q13285 whole entry, looked up, the tested form may be a part): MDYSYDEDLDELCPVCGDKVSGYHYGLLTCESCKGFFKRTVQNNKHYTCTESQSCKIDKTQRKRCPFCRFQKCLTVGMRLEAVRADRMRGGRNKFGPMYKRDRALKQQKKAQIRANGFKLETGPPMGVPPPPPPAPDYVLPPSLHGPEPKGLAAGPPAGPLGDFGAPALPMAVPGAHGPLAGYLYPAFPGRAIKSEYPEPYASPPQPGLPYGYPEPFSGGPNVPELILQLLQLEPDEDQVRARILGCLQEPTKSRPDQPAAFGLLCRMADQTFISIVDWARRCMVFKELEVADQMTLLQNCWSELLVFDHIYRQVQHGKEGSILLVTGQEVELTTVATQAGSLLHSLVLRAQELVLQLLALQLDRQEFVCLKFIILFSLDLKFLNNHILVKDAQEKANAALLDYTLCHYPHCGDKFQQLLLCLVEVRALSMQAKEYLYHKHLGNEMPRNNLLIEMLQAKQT

Regarding `CC(=O)C1=C(c2ccc(Br)cc2)C(=O)c2ccccc2C1=O`, the inhibition was 74.3% (active) in test [1], 101% (active) in test [2], 78.1% (active) in test [3] and 92% (active) in test [4].

Regarding `O=[N+]([O-])c1ccc(/C=N/n2c(CO)nc3ccccc32)s1`, the inhibition in test [1] was 16.3%; in test [2] it was 62.2% (active); in test [3], 59.9% (active); in test [4], 2.51%.

In the case of `COc1ccc(CC(=O)Nc2nc(-c3ccc(F)c(F)c3)cs2)cc1OC`, the inhibition was 98% (active) in test [5], 81.8% (active) in test [6], 2.71% in test [7] and 55.4% (active) in test [8].

In the case of `CCCCCCCCN1C(=O)[C@H](CC(=O)NCC23CC4CC(CC(C4)C2)C3)C[C@@]2(C(=O)OCC)CCCC=C12`, the inhibition in test [1] was 22.3%; in test [2] it was 24.8%; in test [3] it was 17.4%; in test [4], 14.6%.

For `CCOc1ccc(NC(=O)COC(=O)C2CCC(=O)N2)c([N+](=O)[O-])c1` (stereo unspecified), the inhibition in test [1] is 4.31%; in test [2], 50.5% (active); in test [3], 43.6% (active); in test [4], -7.9%.

Regarding `Cc1cccc(NC(=O)c2ccc([N+](=O)[O-])o2)c1C`, the inhibition is 24.6% in test [1], 64.2% (active) in test [2], 60.4% (active) in test [3] and -8.95% in test [4].

For `COc1ccc(OC)c(/C=N/N=C2\SCC(=O)N2Cc2ccco2)c1`, the inhibition in test [1] was 10.7%; in test [2] it was 57.4% (active); in test [3], 45.7% (active); in test [4] it was 5.2%.

For `Cn1c(Cc2cccc3ccccc23)nnc1SCC(=O)N1CCN(c2cccc(Cl)c2)CC1`, the inhibition in test [5] was 78.1% (active); in test [6] it was 30.7%; in test [7] it was -7.02%; in test [8], 30.3%.

For `O=[N+]([O-])c1cccc(-c2ccc3nnc(SCc4cccnc4)n3n2)c1`, the inhibition in test [1] was 3.6%; in test [2] it was 62.1% (active); in test [3], 62% (active); in test [4], 19.4%.

Turning to `CC(=O)/C(=N/Nc1ccccc1[N+](=O)[O-])N1CCCc2ccccc21`, the inhibition is 17.5% in test [1], 49.2% (active) in test [2], 52.1% (active) in test [3] and 22.7% in test [4].

Turning to `CCCCOc1ccc(Br)cc1CSC(=N)N`, the inhibition in test [1] is 16.4%; in test [2], 103% (active); in test [3], 62.3% (active); in test [4], 83.2% (active).

`O=[N+]([O-])c1cc2ncccc2c2ncccc12`: the inhibition in test [1] was 42.1% (active); in test [2], 56.2% (active); in test [3], 53.1% (active); in test [4], -8.8%.

For the compound `COc1cc(CC(=O)Nc2nc(-c3ccc(F)c(F)c3)cs2)cc(OC)c1OC`, the inhibition in test [5] was 94.2% (active); in test [6] it was 86.9% (active); in test [7], -0.07%; in test [8], 44.8% (active).

Take `O=C(c1ccc(Oc2ccc([N+](=O)[O-])cc2Cl)cc1)N1CCCC1`: the inhibition is 6.61% in test [1], 46.2% (active) in test [2], 58.9% (active) in test [3] and 4.32% in test [4].

Consider `Cc1no[n+]([O-])c1COc1ccc(/C=C2\NC(=S)NC2=O)cc1`, for which the inhibition in test [1] was -5.62%; in test [2], 48.3% (active); in test [3], 45.9% (active); in test [4] it was -19.4%.

Regarding `Cc1cc(-c2nn3c(-c4ccccc4)nnc3s2)c2ccccc2n1`, the inhibition in test [1] is 7.3%; in test [2] it was 38.6%; in test [3], 22.6%; in test [4], -31.6%.

Take `O=C(Nc1ccc(S(=O)(=O)N2CCOCC2)cc1)c1ccc([N+](=O)[O-])o1`: the inhibition in test [1] was 17.6%; in test [2] it was 57.5% (active); in test [3], 65.2% (active); in test [4], -5.86%.

For `O=C1C=C(NCCc2ccccc2)C2(CCCCC2)O1`, the inhibition is 3.62% in test [1], 59.9% (active) in test [2], 49.5% (active) in test [3] and -3.99% in test [4].

With `CN(C)S(=O)(=O)c1ccc(C(=O)NCc2ccc3[nH]c4c(c3c2)CCCC4)cc1`, the inhibition in test [1] was 24.6%; in test [2], 39.3%; in test [3] it was 54.4% (active); in test [4], -9.28%.

Take `COc1ccc(NC(=O)COC(=O)CNC(=O)c2cc(OC)c(OC)c(OC)c2)cc1`: the inhibition in test [1] was 8.08%; in test [2] it was 42.9% (active); in test [3], 50.5% (active); in test [4] it was -7.21%.

As to `CC(=O)c1ccc2c(c1)C1C=CCC1C(c1cc3c(cc1Br)OCO3)N2` (stereo unspecified), the inhibition in test [1] is 45.6% (active); in test [2], 50.3% (active); in test [3] it was 46.1% (active); in test [4], 16.9%.

With `CCCc1cc(=O)oc2cc(OCC(=O)NCCc3ccc(S(N)(=O)=O)cc3)ccc12`, the inhibition in test [1] was 9.29%; in test [2] it was 50.9% (active); in test [3], 51.1% (active); in test [4] it was 4.44%.

Turning to `COc1ccc(/C=C2/CSC/C(=C/c3ccc(OC)c(OC)c3)C2=O)cc1OC`, the inhibition in test [1] was -4.62%; in test [2], 74.5% (active); in test [3], 74.9% (active); in test [4], 76.8% (active).

For the compound `COc1ccccc1Oc1nnnn1-c1ccc(C(N)=O)cc1`, the inhibition was 15.4% in test [1], 48% (active) in test [2], 51.8% (active) in test [3] and -9.03% in test [4].
